Reference: the supplement of paper PMC12636033
± gives the standard deviation of the averaged measurements. Over roughly 33,000 sequences, “E-score (rank enrichment, -0.5 to 0.5)” has its median near -0.0028; the highest 2% begin near 0.23. This is one part of a sample in which the highest values are shown more often than they occur.

The sequences below were run on 2Sb-muMax20 (muMax20 with two 1,3-bis(methyl)benzene Cys staples, A13C/A17C and Q88C/A92C, C-terminal Lys) (assay: PBM 8-mer E-score (E-score (rank enrichment, -0.5 to 0.5)); higher = stronger preferential binding).
Protocol: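 Protein binding microarray (universal PBM chip covering all 10-mers in fixed probe flanks) with chemically synthesized human Max(13-93) bHLH-LZ analogs (not full-length Max) bearing noncanonical residues (hArg, Tha, Aib, Nle at 65) and aromatic Cys staples. Read-out per 8-mer (and its reverse complement): E-score (rank-based enrichment, -0.5 to 0.5) and Z-score of median probe intensity.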

Sequence | PBM 8-mer E-score
GGGTCTTA | 0.104 ± 0.061
GTGTTTGA | 0.1 ± 0.029
CCCCGCCC | 0.355 ± 0.037
CCCAGCGA | -0.132 ± 0.046
CGTCTGAG | -0.115 ± 0.054
GACAACAC | -0.0706 ± 0.0054
GGAAACAA | 0.133 ± 0.078
ACTTGGGA | -0.129 ± 0.03
TCTCCGCA | -0.148 ± 0.043
CAACAGAC | 0.0401 ± 0.00088
TATAGATA | 0.213 ± 0.042
ATACGCAA | 0.303 ± 0.0063
GTGTTAAC | -0.018 ± 0.016
CTACTAAG | -0.0175 ± 0.014
GGTATACA | 0.105 ± 0.011
ACGCATAT | 0.246 ± 0.0099
CGAATGTA | 0.241 ± 0.011
CATTCATC | 0.0987 ± 0.029
AAAGGTTA | 0.0976 ± 0.032
CCATATGC | 0.125 ± 0.064
CACAATAA | 0.0489 ± 0.053
ACGTGAAC | 0.0297 ± 0.012

Sequence | PBM 8-mer E-score
GACAGGGA | -0.156 ± 0.072
AATAGGGA | 0.23 ± 0.0053
AATATGGC | 0.221 ± 0.025
ATACAAGA | -0.044 ± 0.011
GCAATTCC | -0.0345 ± 0.025
AAGCAATC | 0.256 ± 0.026
TGCTAGCA | 0.245 ± 0.069
CCTATAGC | 0.264 ± 0.036
GGCTCAAA | -0.232 ± 0.0071
AAACGAAT | 0.0979 ± 0.067
AATTGAAC | -0.0329 ± 0.083
CCAACGAC | -0.133 ± 0.023
ATAAGAAT | 0.104 ± 0.022
ATCGTAAT | 0.246 ± 0.023
CGGACTAG | -0.0898 ± 0.0032
GCCGCCAC | -0.229 ± 0.042
AATTATTC | 0.0609 ± 0.0053
CTTCCCGC | 0.0401 ± 0.037
CCTATGAG | -0.157 ± 0.032
CAGACGTA | -0.0519 ± 0.083
ACAGATTC | 0.111 ± 0.028
GAGACCCA | -0.107 ± 0.056

Sequence | PBM 8-mer E-score
CGTTATAA | 0.129 ± 0.021
ATCAATCG | 0.16 ± 0.067
ACGCTGCC | -0.0685 ± 0.038
GACAGGAC | -0.0924 ± 0.0031
ACCTAGGA | 0.0803 ± 0.054
GAGTATTA | 0.12 ± 0.024
ATGAGGCA | 0.0329 ± 0.044
GCGGGACA | -0.0586 ± 0.068
AAACCCCC | -0.275 ± 0.038
TAGCCCAA | 0.0876 ± 0.027
GAGGTATA | 0.144 ± 0.025
GAAATCCA | -0.0749 ± 0.093
ACCATTAA | 0.298 ± 0.038
ATACAGTG | 0.237 ± 0.028
CACACGTA | 0.127 ± 0.0021
ACAGGTCT | -0.101 ± 0.015
ATAGATAA | 0.185 ± 0.09
GGACACAA | 0.238 ± 0.045
CTGTAGAA | 0.0722 ± 0.0078
TCCCCGAA | 0.0276 ± 0.02
CTGTGCGC | 0.0257 ± 0.14
CGGAATGC | -0.00566 ± 0.015

Sequence | PBM 8-mer E-score
ACCCAAGG | 0.0572 ± 0.07
CGAAGCAA | -0.0083 ± 0.02
AAGCCCAA | 0.14 ± 0.085
AACAGTCC | -0.0613 ± 0.014
ATGGCCGC | -0.0812 ± 0.007
CTTAATAA | -0.0695 ± 0.0064
CGGCGCAA | -0.0906 ± 0.015
CCGCTGGC | -0.26 ± 0.0032
GCACAACA | 0.263 ± 0.066
ATCACGCA | -0.037 ± 0.094
AACGTTAC | 0.0258 ± 0.019
CAATTGGA | 0.105 ± 0.079
ACCCCTCC | 0.258 ± 0.052
AGTTTATA | 0.235 ± 0.044
ATAAATAC | 0.288 ± 0.028
GATTAGAA | 0.00142 ± 0.015
CACCCCTA | 0.228 ± 0.018
ACATCCTC | 0.028 ± 0.067
ATTACTAG | -0.0604 ± 0.047
ACTACCCC | 0.214 ± 0.047
CATGCCCG | 0.114 ± 0.033
CAAGGTTA | -0.0419 ± 0.083
